GLS inhibitor = glutaminase GLS (human) inhibition; O94925; GLS enzymatic activity, qHTS titration; Potency, µM (doses to about 45.5 µM), without a hit: at the highest dose activity change, negative = inhibition, hits mostly inhibitors; hit rate 0.21% among 410,000; note: potency is the fitted concentration of half-maximal effect
Target sequence (O94925 whole entry, looked up): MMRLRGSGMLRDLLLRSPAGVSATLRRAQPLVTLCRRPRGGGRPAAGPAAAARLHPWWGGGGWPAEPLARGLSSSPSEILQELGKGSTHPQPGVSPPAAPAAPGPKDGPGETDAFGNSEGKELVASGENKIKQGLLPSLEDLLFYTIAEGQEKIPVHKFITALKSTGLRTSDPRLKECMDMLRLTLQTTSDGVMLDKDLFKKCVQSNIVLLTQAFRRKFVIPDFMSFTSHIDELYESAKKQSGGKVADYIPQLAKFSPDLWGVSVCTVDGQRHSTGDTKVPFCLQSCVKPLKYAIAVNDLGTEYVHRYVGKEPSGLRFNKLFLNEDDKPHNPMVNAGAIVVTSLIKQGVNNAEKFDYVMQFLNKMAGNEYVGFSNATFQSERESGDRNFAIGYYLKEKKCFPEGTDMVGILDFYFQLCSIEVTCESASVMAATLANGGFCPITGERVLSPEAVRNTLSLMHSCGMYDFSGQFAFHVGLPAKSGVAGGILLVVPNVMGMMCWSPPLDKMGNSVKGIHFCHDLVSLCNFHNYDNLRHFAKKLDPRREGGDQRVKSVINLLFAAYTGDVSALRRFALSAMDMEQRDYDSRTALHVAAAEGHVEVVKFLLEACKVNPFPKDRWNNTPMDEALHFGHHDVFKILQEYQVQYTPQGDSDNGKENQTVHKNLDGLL
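hKGA in 45 mM KH2PO4 pH 8.2, 0.02% Tween-20 with pin-transferred compounds; 1 mM L-glutamine (stock) plus glutamate oxidase/HRP/Amplex Red coupling added. Fluorescence read initially and after 30 min at RT.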
GCN5L2 inh = blocks human GCN5L2 histone acetyltransferase. Q92830. GCN5L2 HAT assay, ThioGlo1 CoA-SH fluorescence. Potency, µM (doses to about 58.9 µM), without a hit: at the highest dose activity change, negative = inhibition, hits mostly inhibitors. hit rate 0.21% among 390,000; note: potency is the fitted concentration of half-maximal effect
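Titration-based screen in which CoA formation is detected via maleimide probe ThioGlo1 (50uM) turning fluorescent on thiol reaction; substrates H3(1-25) 75uM and acetyl-CoA 70uM, GCN5L2 20nM, 20 min incubation at room temperature.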
PI4K2A block = blocks human PI4K2A kinase activity. activity change, negative = inhibition, % at 76.9 µM. purified PI4K2A, ADP-Glo luminescence, 1 h; hits give low values. hit rate 0.13% among 420,000; in the data active = activity change below about -50%; inconclusive = mostly about -30% to -49%;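 note: -100% = wells without enzyme as full effect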
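Compounds are screened against recombinant PI4K2A using PI as substrate and ATP, the latter dispensed at 300 microM. Reactions run one hour at ambient temperature before ADP-Glo detection; full inhibition defined by wells lacking enzyme.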
PLK1 PBD block = inhibitors of human PLK1 polo-box domain binding. P53350. Plk1 PBD binding of FITC phosphopeptide, fluorescence polarization. Potency, µM, inactives show max response, negative = inhibition, actives largely listed as inhibitors. hit rate 2.8% among 360,000. AID 720504; note: potency is the fitted concentration of half-maximal effect; series mostly up to about 57 µM; nearly all actives have a fitted effect of over 65% in size
VDR inhibitor = vitamin D3 receptor (human) inhibition; Potency, µM, inactives show max response, negative = inhibition, hits mostly inhibitors; hit rate 0.93% among 400,000; P11473; VDR-SRC2-3 peptide fluorescence polarization, 2 h; AID 504847; note: potency is the fitted concentration of half-maximal effect
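Compounds are added to VDR with labelled SRC2-3 coactivator peptide and held 2 h at room temperature. Inhibition of the VDR–peptide interaction is then read as a change in fluorescence polarization.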
The depositor's hits bear a star; ? = inconclusive; . = not tested or not shown; [ ] = dose if it differs, or a comment. Shown are actives, neighbours in structure and some others; about 3.1% of the full set was active somewhere. Unless noted, calls come from the whole dose curve; as a rule, active = well fitted curve in the direction sought with a large enough effect; inconclusive = small, poorly fitted or top-dose-only effect, or another doubt; inactive = no such curve, though single readings can be large; an effect the other way counts as inactive or inconclusive. Unless noted, % is set by controls: 0 for no effect and ±100 for the full control effect.

SMILES | GLS inhibitor | GCN5L2 inh | PI4K2A block | PLK1 PBD block | VDR inhibitor
Cc1ccc(CSc2nnc(-c3ccc4c(c3)OCO4)o2)cc1 | -2% | 1% | 6 | -2% | 10%
O=c1c2ccccc2sc2ccccc12 | -2% | . | 1 | -4% | 6%
Cc1ccn2c(NC3CCCC3)c(-c3cccs3)nc2c1 | ? | -22% | -1 | 4.2µM* | 40µM*
CC[C@H](C(=O)Nc1ccccc1N1CCCC1)c1ccccc1 | . | . | -2 | . | .
O=C(Nc1ccc2nc(-c3ccco3)c(-c3ccco3)nc2c1)N1CCN(c2ccccn2)CC1 | -9% | 10µM* | ? | 5.3µM* | 89µM*
Cn1cc(-c2nc3cncnc3n(Cc3ccccc3Cl)c2=O)c2ccccc21 | . | -5% | . | . | 0%
COc1cccc(C2NC(=O)c3sc(=S)n(-c4ccccc4)c3N2)c1 (stereo unspecified) | 24% | -4% | 2 | -30% | ?
CSCC[C@H](NC(=O)[C@H](Cc1ccccc1)NC[C@@H](NC[C@@H](N)CS)C(C)C)C(=O)O | . | 28% | . | . | 35µM*
O=C(Nc1ccc(Cl)cc1)N1CCN(Cc2nc3ccccc3c(=O)[nH]2)CC1 | . | . | -7 | . | .
O=C(O)Cc1sc(Nc2cccc3ccccc23)nc1-c1ccc(Cl)cc1 | ? | -4% | -2 | 27µM* | -2%
O=C1OC(c2ccccc2)C(O)=C1c1ccccc1 (stereo unspecified) | -7% | . | -1 | 2% | -11%
Cc1ccc(N2C(S)=C(C#N)C(=O)NC2c2cccs2)cc1 (stereo unspecified) | -2% | -8% | 2 | 27µM* | 25µM*
CC(C)C(=O)N(c1ccc2oc(=O)sc2c1)S(=O)(=O)c1ccccc1 | -2% | -3% | 7 | -11% | 79µM*
Cc1ccc(-c2nc(-c3nccc4ccccc34)oc2-c2ccccc2)cc1 | -3% | ? | -1 | -25% | -9%
O=C(c1cccc(Cl)c1)N1CCN(c2ccnc3cc(Cl)ccc23)CC1 | . | . | 1 | . | .
CN(C)CCC(=O)c1ccc2c(c1)OCO2 | 8% | 0% | 22 | 19µM* | 79µM*
O=C(O)c1ccc(Cn2cc(/C=C\[N+](=O)[O-])c3ccccc32)o1 | 7% | -19% | -19 | 27µM* | 13µM*
O=C(O)c1ccccc1-c1ccccc1C(=O)Nc1ccc(-c2nc3cc(Cl)ccc3o2)cc1 | 9% | -21% | -1 | 21µM* | -27%
COC(=O)c1nn(-c2ccccc2)c(Cl)c1/C=N/OCc1c(Cl)cccc1Cl | 0% | . | -2 | -13% | 7%
CC(C)COC(=O)c1cc(-c2ccc(/C=N/n3cnnc3)o2)ccc1Cl | -1% | -3% | 2 | -14% | -13%
COc1ccc(-n2c(=O)cnc3cnc(N(C)C)nc32)cc1 | . | -16% | . | . | 1%
N#Cc1c([N+](=O)[O-])cc([N+](=O)[O-])cc1S(=O)(=O)Cc1ccccc1 | -2% | 14µM* | -4 | 1.1µM* | 40µM*
C[n+]1c2cc(N)ccc2cc2ccc(N)cc21 (tested in a mixture with another compound) | . | . | -26 | . | .
COC(=O)CSc1nnc(-c2ccc(NS(=O)(=O)c3ccc(Cl)s3)cc2)o1 | . | . | 10 | . | .
COc1ccc(-n2cnc(=S)[nH]c2=S)cc1 | 17% | . | 1 | ? | 28µM*
SMILES | GLS inhibitor | GCN5L2 inh | PI4K2A block | PLK1 PBD block | VDR inhibitor
N#Cc1cccc(-c2nc(NCc3ccccc3)c3ccccc3n2)c1 | . | ? | . | . | 45µM*
O=C(COc1ccc2c(c1)CCC2)Nc1ccccn1 | -2% | -13% | -62* | -2% | -13%
CN(C)c1cc2c3ccccc3n(C)c2cc1N | 11µM* | . | -1 | -19% | -9%
COc1ccccc1N1C(=O)CC(N(O)c2ccccc2)C1=O (stereo unspecified) | 1.3µM* | 1% | 5 | -5% | -9%
C/C(=C\C(=O)c1c(O)cc(C)oc1=O)N(C)C | 13% | -3% | -2 | 30µM* | 5%
Nc1cccc2c1C(=O)N(C(=O)c1ccco1)C2=O | 1% | -27% | 7 | -19% | -1%
COc1ccc(OC(=O)N(CC(=O)O)Cc2ccc(OCCc3nc(-c4ccccc4)oc3C)cc2)cc1 | . | . | -2 | . | .
Cn1c(Cc2cccs2)n[nH]c1=S | 26% | 1% | -7 | 27µM* | -25%
COc1cccc(N2CCN(C(=O)c3ccc4c(Cl)c5c(nc4c3)CCCC5)CC2)c1 | 15% | -13% | 0 | . | -9%
CCOc1ccccc1-c1ccc(C(=O)O)s1 | . | -5%[88.6 µM] | . | . | ?
COc1cc(C)c(CC/C(C)=C/C=C/C(C)=O)c(C)c1C | . | . | . | . | 79µM*
O=C(O)c1ccc(Oc2nc3ccccc3s2)cc1 | 4% | . | -61* | -3% | -2%
COc1ccc2sc(SCCCS(=O)(=O)O)[n+](CCCS(=O)(=O)[O-])c2c1 | 15% | 57% | -10 | -19% | ?
Cc1ccccc1NC(=O)CSC(N)=O | 19% | -8% | -10 | ? | 25µM*
Clc1ccc(OCc2nn3c(C4CCCCC4)nnc3s2)cc1 | 2% | -8% | 12 | 21µM* | ?
CCCCCCCCCCCCC(O)C(=O)O (stereo unspecified) | . | -21% | . | . | 0%
